Rab9 promoter act: activates the Rab9 promoter | AID 485297 | Huh7 Rab9 promoter-luciferase reporter, luminescence, 24 h | Potency, µM (doses to about 9.22 µM), hits mostly activators | hit rate 2.8% among 320,000; further: nearly all actives have a fitted effect of over 60% in size
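Cells were plated at 1500 per well in reduced-serum medium with 10% FBS and left 2 h. Compound in DMSO was then added for 24 h at 37 °C. Reporter signal was read by luminescence after 10 min with luciferase detection reagent.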
ELG1 genotox: induces genotoxicity in HEK293T cells with luciferase-tagged ELG1. HEK293T ELG1-luciferase reporter, luminescence, 16 h. Potency, µM (series often up to 46 µM), hits mostly activators. hit rate 1.3% among 330,000. AID 504466; further: nearly all actives have a fitted effect of over 60% in size
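ELG1-luciferase HEK293T cells, 2,000/well; compound pinned in; 16 hr, 37 °C, 5% CO2; ONE-Glo, 30 min RT; luminescence on CCD imager.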
ELG1 DNA repair: blocks ELG1-dependent DNA repair in HEK293T cells. hit rate 2.3% among 330,000. Potency, µM (doses to about 46.1 µM), usual class: inhibitors. HEK293T ELG1-luciferase reporter, luminescence, 16 h; DNA damage induced by 5-fluorouridine; further: nearly all actives have a fitted effect of over 55% in size
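HEK293T cells expressing luciferase-tagged ELG1 (2,000/well) received 5-Fluorouridine plus compound or DMSO for 16 hr at 37 °C. Luciferase was read by ONE-Glo luminescence after 30 min at room temperature.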
SMN2 splice up: enhancers of SMN2 splice variant expression; Potency, µM (doses to about 46.1 µM), usual class: activators; HEK293 SMN2-luciferase splicing reporter, luminescence, 30-36 h; hit rate 2.8% among 210,000; further: nearly all actives have a fitted effect of over 55% in size
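HEK293 cells carry an SMN2 […]–luciferase reporter in which exon 7 inclusion puts luciferase in frame. Cells were plated 10-12 h before compound addition, then incubated 30-36 h at 37C. ONE-Glo luminescence was read; sodium butyrate at 4.5 mM final served as control.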
NPC1 prom act: activates the NPC1 promoter | Huh7 NPC1 promoter luciferase reporter, 24 h | Potency, µM (doses to about 9.22 µM), most hits filed as activators | hit rate 2.4% among 320,000; further: nearly all actives have a fitted effect of over 60% in size
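Readout is luciferase luminescence, reflecting NPC1 promoter activation in stably transfected Huh7 cells after 24 h compound exposure at 37 °C in reduced-serum medium with 10% FBS.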
FLuc modulator: counter-screen for miR-21 project: firefly luciferase inhibitors or activators; P08659; purified FLuc, Km substrates, luminescence inhibition; Potency, µM (highest dose often 57.5 µM), hits mostly inhibitors; hit rate 6.9% among 360,000; further: nearly all actives have a fitted effect of over 55% in size
Target sequence (P08659 whole entry, looked up): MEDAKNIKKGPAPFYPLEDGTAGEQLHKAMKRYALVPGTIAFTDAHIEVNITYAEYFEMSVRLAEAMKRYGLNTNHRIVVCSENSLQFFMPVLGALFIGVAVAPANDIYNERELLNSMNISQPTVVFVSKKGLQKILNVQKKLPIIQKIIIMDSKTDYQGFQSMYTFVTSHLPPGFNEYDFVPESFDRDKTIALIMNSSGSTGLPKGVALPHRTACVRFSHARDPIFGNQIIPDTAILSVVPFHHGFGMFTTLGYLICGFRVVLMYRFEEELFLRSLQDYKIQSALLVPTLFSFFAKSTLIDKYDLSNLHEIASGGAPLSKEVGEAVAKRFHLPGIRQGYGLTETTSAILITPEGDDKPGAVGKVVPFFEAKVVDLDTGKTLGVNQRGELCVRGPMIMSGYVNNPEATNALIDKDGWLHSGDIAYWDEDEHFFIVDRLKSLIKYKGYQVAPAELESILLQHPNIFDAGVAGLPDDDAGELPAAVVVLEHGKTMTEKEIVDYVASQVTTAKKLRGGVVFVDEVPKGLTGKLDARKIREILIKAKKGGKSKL
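Biochemical qHTS of compounds, final roughly 60 µM downward over six points, against 10 nM purified firefly luciferase using Km concentrations of substrates (10 uM D-luciferin, 10 uM ATP) in Tris acetate pH 7.5 buffer; luminescence output.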
Hits are given with their value; – = inactive; ? = inconclusive; · = not tested or not shown; [ ] = remark or other dose. Sampled rows, rich in hits. Any-hit rate of the full collection: about 9.2%. The call rests on the fitted dose curve; in most records, active means well fitted curve in the direction sought with a large enough effect; inconclusive means small, poorly fitted or top-dose-only effect, or another doubt; inactive means no such curve, though single readings can be large; an effect the other way counts as inactive or inconclusive.

SMILES	Rab9 promoter act	ELG1 genotox	ELG1 DNA repair	SMN2 splice up	NPC1 prom act	FLuc modulator
CCOC(=O)N1CCc2c(sc(NCc3sccc3C)c2C(=O)Nc2ccc(OC)cc2OC)C1	·	·	·	·	·	10.7µM
COc1ccccc1-c1cc(C(=O)N2CCCC2)no1	2µM	2.9µM	?	·	2.5µM	7.6µM
Cc1cc(NS(=O)(=O)c2ccc(NC(=O)/C=C/c3cccc(Cl)c3)cc2)no1	–	–	–	·	–	?
Cc1cccc(C(=O)O/N=C(\N)c2ccc(Br)cc2)c1	0.71µM	11µM	?	–	0.56µM	3µM
CCSc1nc2c(c(=O)[nH]c(=O)n2C)n1CC(O)COc1ccccc1C (stereo not given)	–	–	16µM	–	–	–
CCc1cc(C(=O)N2CCCC(C(=O)c3ccc(Oc4ccccc4)cc3)C2)n(C)n1 (stereo not given)	–	–	?	·	–	–
COc1ccc(CNn2c(-c3cccs3)nc3ccccc3c2=O)cc1OC	–	–	8.2µM	–	–	–
CCn1c(C(=O)NCc2ccccc2Cl)cc2sc(Cl)cc21	·	·	·	–	·	?
FC(F)Sc1ccc(NC(=S)NC2CCCC2)cc1	3.16µM	–	–	?	–	13.5µM
CC(Oc1ccc(Br)cc1)C(=O)Nc1ncn[nH]1 (stereo not given)	·	·	·	–	·	–
CCOC(=O)c1ccc(-c2ccc(/C=N/NC(=O)CN(c3ccccc3Cl)S(C)(=O)=O)o2)cc1	?	–	?	11µM	?	?
CS(=O)(=O)Nc1cccc(C2=NN(S(C)(=O)=O)C(c3ccc4c(c3)OCO4)C2)c1 (stereo not given)	?	–	?	11µM	–	17µM
Cc1ccc(S(=O)(=O)N2CCN(C(=O)CSc3ccccn3)CC2)c(C)c1	–	–	?	·	–	–
Cc1ccc2occ(CC(=O)Nc3ccc(S(=O)(=O)N4CCC(C)CC4)cc3)c2c1	·	·	·	–	·	–
CC(/C=C\c1ccccc1)=C/C(=O)O	–	–	–	·	–	–
COc1ccc(-n2nc(C(=O)NCC(=O)N3CCOCC3)c3ccccc3c2=O)cc1Cl	–	–	–	·	–	10.7µM
CCc1ccc(N(CC)C(=O)c2ccc3c(=O)n4c(nc3c2)CCCCC4)cc1	·	·	·	–	·	–
O=C(Cc1cccs1)Nc1ccccc1C(=O)O	?	?	?	10µM	–	15µM
CNC(=S)N/N=C/c1ccc(-c2cccc(C(=O)O)c2)o1	2.8µM	?	?	·	2.2µM	6.7µM
Nc1c(Cl)c(Cl)nc(C(=O)N/N=C/c2ccco2)c1Cl	–	–	–	·	–	–
COc1ccc(NC(=O)C2(c3ccc(NC(=O)c4ccc(C)cc4)cc3)CCCC2)cc1	–	–	–	–	–	–
O=C1CCS/C(=N\N=C\c2ccc(Cl)cc2Cl)N1	?	?	?	·	?	19µM
COc1ccc(N(C)C(=O)c2cc3c(s2)-c2ccccc2OC3)c(OC)c1	–	–	?	·	–	–
COC(=O)c1ccc2nc(NC(=O)C3CC3)sc2c1	?	?	?	·	2.2µM	19µM
CC(C)CCNC(=O)COC(=O)/C=C/c1ccc2ccccc2n1	–[1.84 µM]	–	–	–	–	–
SMILES	Rab9 promoter act	ELG1 genotox	ELG1 DNA repair	SMN2 splice up	NPC1 prom act	FLuc modulator
Cc1ccc(/C(N)=N/OC(=O)Cc2cccs2)cc1	?	?	?	–	?	9.5µM
CC(C)NC(=S)N1CCN(Cc2ccc3c(c2)OCO3)CC1	–	–	–	–	–	–
COc1ccc(C)cc1NC(=O)Cn1c(=O)oc2cc(S(=O)(=O)N3CCCCC3)ccc21	·	·	·	–	·	–
CCOc1ccc(C(=O)N2CCC(c3nc4ccccc4o3)CC2)cc1	·	·	·	·	·	–
O=C(Oc1c(CN2CCOCC2)cc(Cl)c2cccnc12)c1ccccc1	–	–	23µM	–	–	–
COc1cc(C2OC(=O)c3c2ccc(OC)c3OC)ccc1O (stereo not given)	–	·	·	·	–	–
O=C(CN1C(=O)C2CC=CCC2C1=O)Nc1nnc(C2CC2)s1 (stereo not given)	–	–	–	·	–	·
Cc1cc(=O)[nH]c2nnc(SCC(=O)Nc3ccc(F)cc3F)n12	·	·	·	·	·	–
Cc1ccc(Cn2c(C)c3cnn(CC(=O)NC4CCCC4)c(=O)c3c2C)cc1	1.3µM	–	?	·	?	?
CC(=O)C1=C(O)C(=O)N(c2ccccn2)C1c1ccccc1[N+](=O)[O-] (stereo not given)	–	–	–	·	–	–
COCCn1c(N)c(Sc2ccc(Cl)cc2)c(=O)[nH]c1=O	–	–	–	·	–	–
CC(=O)Nc1ccc(SCc2ncc(-c3ccccc3)o2)cc1	0.71µM	?	?	·	1.4µM	13µM
FC(F)(F)c1cccc(CNC2c3ccccc3-c3ccccc32)c1	–	–	?	·	–	–
Cc1noc(-c2ccccc2OCC(=O)Nc2cccc([N+](=O)[O-])c2)n1	·	·	·	·	·	–
CCN1CCN(c2ccc(NC(=O)c3ccccc3F)cc2Cl)CC1	?	?	?	10µM	?	?
Clc1cccc(N/N=C/c2ccncc2)c1	?	?	?	?	–	16.9µM
O=C(O)/C=C/c1cccc(OCc2ccccc2)c1	–	–	?	–	–	13µM
Cc1ccn2cc(C34CC5CC(CC(C5)C3)C4)nc2c1	–	–	?	–	–	6.75µM
O=C(/C=C/c1ccccc1)Oc1cccc(C(=S)N2CCOCC2)c1	–	–	–	–	–	9.53µM
COc1ccc(-c2csc(NC(=O)C3=NN(c4ccccc4)C(=O)CC3)n2)cc1	–	–	?	–	–	7.6µM
Cc1cccc(N2CCN(C(=O)CCC(=O)N3CC(C)Oc4ccc(C)cc43)CC2C)c1 (stereo not given)	–	–	–	·	–	–
COCCCNC(=S)NNC(=O)c1cc(C2CC2)nc2ccccc12	–	–	–	·	–	12µM
CCOc1cccc2cc(-c3nc4ccc(C(=O)O)cc4[nH]3)c(=O)oc12	?	·	·	·	?	0.379µM
COc1cccc(/C=N/NC(=S)NC2CC3CC2C2C=CCC32)c1O (stereo not given)	–	–	?	·	–	5.36µM
CCNc1ncc2nc(-c3ccc(Cl)cc3)c(=O)n(-c3ccccc3)c2n1	·	·	·	–	·	·
C#CCOCCOCCOCCNc1nc(N2CCN(C(=O)CCCCCCCCCCNC(=O)[C@H](CCCCN)n3cc(C[C@@H](C)CC)nn3)CC2)nc(N2CCN(C(=O)CCCCCCCCCCNC(=O)[C@@H]([C@H](C)O)n3cc(C)nn3)CC2)n1	–	–	?	·	–	–
CSc1ccc(CCNC(=O)CN2C(=O)COc3ccc(S(=O)(=O)N4CCCCCC4)cc32)cc1	·	·	·	–	·	–
Cc1ccc(-c2onc3ccc(C4OCCO4)cc23)cc1	?	–	?	–	–	7.6µM
Cc1cc(CNC(=O)c2cccnc2Cl)c2ccccc2n1	–	–	5.2µM	–	–	–
COc1cc(CN(C)c2ncnc3sccc23)ccc1OC(F)F	–	–	?	·	–	–

Compound activity (PubChem BioAssay)
